# Data reported in PubChem BioAssay (EPA / NIEHS).
# Active and inactive are the calls of the source. Rule for the calls: active = hit-call score of the fitted dose curve at least 0.9, where 1 is the maximum; inactive = score below 0.9.
# Tests used:
# [1] = read-out: Matrix Metallopeptidase 1 (MMP1), MMP1 (gene 4312); experiment: BSK_hDFCGF_MMP1: BioMAP Diversity Plus: hDFCGF Assay for Matrix Metallopeptidase 1 (MMP1) Biomarker Activity (AID 2283064); conditions: primary human foreskin fibroblasts; actives raise or lower the signal
# Procedure, shortened: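 Primary human foreskin fibroblasts exposed to chemicals for 24 h; MMP1 measured by ELISA. Cytotoxicity tracked by SRB staining in parallel cultures; bidirectional fit relative to DMSO.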
# [2] = read-out: Vascular cell adhesion molecule 1 (VCAM1), VCAM1 (gene 7412); experiment: BSK_hDFCGF_VCAM1: BioMAP Diversity Plus: hDFCGF Assay for Vascular cell adhesion molecule 1 (VCAM1) Biomarker Activity (AID 2283065); conditions: primary human foreskin fibroblasts; actives raise or lower the signal;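 for AC50: VCAM-1 protein level quantified by ELISA after 24 h chemical exposure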
# Procedure, shortened: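 ELISA read-out of VCAM-1 on human skin fibroblasts, 24 h post-dose; gain or loss of signal fitted bidirectionally against DMSO baseline.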
# [3] = read-out: Plasminogen activator inhibitor-1 (PAI1), SERPINE1 (gene 5054); experiment: BSK_hDFCGF_PAI1: BioMAP Diversity Plus: hDFCGF Assay for Plasminogen activator inhibitor-1 (PAI1) Biomarker Activity (AID 2283066); conditions: primary human foreskin fibroblasts; actives raise or lower the signal
# Procedure, shortened: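 PAI-1 levels, determined by ELISA, served as the endpoint in human foreskin fibroblast cultures exposed to compound for 24 h, with DMSO as baseline.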
# [4] = read-out: Intercellular Adhesion Molecule 1 (ICAM1), ICAM1 (gene 3383); experiment: BSK_KF3CT_ICAM1: BioMAP Diversity Plus: KF3CT Assay for Intercellular Adhesion Molecule 1 (ICAM1) Biomarker Activity (AID 2283067); conditions: primary human keratinocytes with fibroblasts; actives raise or lower the signal
# Procedure, shortened: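 ELISA readout of ICAM-1; KF3CT human skin co-culture (keratinocytes + foreskin fibroblasts), 24 h post-dose; gain/loss fit vs DMSO baseline.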
# [5] = read-out: Interferon-gamma inducible Protein 10 (IP10), CXCL10 (gene 3627); experiment: BSK_KF3CT_IP10: BioMAP Diversity Plus: KF3CT Assay for Interferon-gamma inducible Protein 10 (IP10) Biomarker Activity (AID 2283068); conditions: primary human keratinocytes with fibroblasts; actives raise or lower the signal
# Procedure, shortened: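 Signal is secreted/surface IP-10 by ELISA in a human primary skin co-culture of keratinocytes and foreskin fibroblasts, taken 24 h post-dosing; DMSO served as negative control.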
# [6] = BSK_KF3CT_SRB: Viability Assessment in the BioMAP Diversity Plus: KF3CT Assay (AID 2283069); conditions: primary human keratinocytes with fibroblasts;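 note: total protein by sulforhodamine B staining as a cytotoxicity measure; read 24 h after compound addition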
# Procedure, shortened: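 Human keratinocyte and foreskin fibroblast co-culture exposed to chemical for 24 h. Total protein measured in parallel cultures by 0.1% sulforhodamine B staining after 10% TCA fixation, read at 560 nm; bidirectional fit relative to DMSO.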
# [7] = read-out: Interleukin-1 alpha (IL1a), IL1A (gene 3552); experiment: BSK_KF3CT_IL1a: BioMAP Diversity Plus: KF3CT Assay for Interleukin-1 alpha (IL1a) Biomarker Activity (AID 2283070); conditions: primary human keratinocytes with fibroblasts; actives raise or lower the signal
# Procedure, shortened: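 Primary human keratinocyte plus foreskin fibroblast co-culture, dosed and measured at 24 h in 96-well plates. IL-1a level quantified by ELISA; bidirectional fit relative to DMSO.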
# [8] = read-out: TIMP metallopeptidase inhibitor 2 (TIMP2), TIMP2 (gene 7077); experiment: BSK_KF3CT_TIMP2: BioMAP Diversity Plus: KF3CT Assay for TIMP metallopeptidase inhibitor 2 (TIMP2) Biomarker Activity (AID 2283071); conditions: primary human keratinocytes with fibroblasts; actives raise or lower the signal
# Procedure, shortened: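 Keratinocyte–fibroblast co-culture, 24 h exposure; TIMP-2 ELISA, DMSO-normalised bidirectional fit. Parallel SRB (0.1%, TCA-fixed, 560 nm) total-protein staining gauges cytotoxicity.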
# [9] = read-out: Transforming growth factor beta 1 (TGFb1), TGFB1 (gene 7040); experiment: BSK_KF3CT_TGFb1: BioMAP Diversity Plus: KF3CT Assay for Transforming growth factor beta 1 (TGFb1) Biomarker Activity (AID 2283072); conditions: primary human keratinocytes with fibroblasts; actives raise or lower the signal
# Procedure, shortened: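 Signal changes in either direction, relative to DMSO, define activity here. TGF-b1 is read by ELISA from a human keratinocyte-fibroblast co-culture 24 h post-dose.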
# [10] = read-out: C-C motif chemokine 2 (Homo sapiens) (UniProt P13500); experiment: BSK_KF3CT_MCP1: BioMAP Diversity Plus: KF3CT Assay for Monocyte Chemoattractant Protein 1 (MCP1/CCL2) Biomarker Activity (AID 2283073); conditions: primary human keratinocytes with fibroblasts; actives raise or lower the signal
# Procedure, shortened: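 KF3CT skin co-culture (keratinocytes/foreskin fibroblasts), 24 h post-dose; MCP-1 by ELISA; gain/loss of signal fit bidirectionally vs DMSO baseline.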
# [11] = read-out: Matrix Metallopeptidase 9 (MMP9), MMP9 (gene 4318); experiment: BSK_KF3CT_MMP9: BioMAP Diversity Plus: KF3CT Assay for Matrix Metallopeptidase 9 (MMP9) Biomarker Activity (AID 2283074); conditions: primary human keratinocytes with fibroblasts; actives raise or lower the signal;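 for AC50: MMP9 protein level quantified by ELISA in the co-culture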
# Procedure, shortened: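 Human keratinocyte and foreskin fibroblast co-culture exposed to chemicals for 24 h; MMP9 biomarker measured by ELISA, bidirectional fitting relative to DMSO; cytotoxicity tracked by SRB total protein staining in parallel cultures.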
# [12] = read-out: urokinase plasminogen activator (uPA), PLAU (gene 5328); experiment: BSK_KF3CT_uPA: BioMAP Diversity Plus: KF3CT Assay for urokinase plasminogen activator (uPA) Biomarker Activity (AID 2283075); conditions: primary human keratinocytes with fibroblasts; actives raise or lower the signal
# Procedure, shortened: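 Primary human keratinocyte/foreskin fibroblast co-culture exposed to chemical; uPA measured by ELISA at 24 h. Bidirectional fit versus DMSO, with parallel SRB total-protein staining for cytotoxicity.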
# [13] = read-out: CD40, CD40 (gene 958); experiment: BSK_LPS_CD40: BioMAP Diversity Plus: LPS Assay for CD40 Biomarker Activity (AID 2283076); conditions: primary human HUVEC with PBMC; actives raise or lower the signal
# Procedure, shortened: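 ELISA readout of CD40 in HUVEC/PBMC co-culture (BSK_LPS system), 24 h post-dosing; bidirectional curve fit, DMSO baseline; parallel SRB total-protein staining for cytotoxicity.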
# [14] = read-out: E-selectin (Homo sapiens) (UniProt P16581); experiment: BSK_LPS_Eselectin: BioMAP Diversity Plus: LPS Assay for Eselectin Biomarker Activity (AID 2283077); conditions: primary human HUVEC with PBMC; actives raise or lower the signal
# Procedure, shortened: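 ELISA readout of E-selectin, 24 h post-dose, HUVEC + PBMC co-culture (LPS system). Gain or loss of signal vs DMSO baseline, bidirectional fit.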
# [15] = read-out: Interleukin-8 (IL8), CXCL8 (gene 3576); experiment: BSK_LPS_IL8: BioMAP Diversity Plus: LPS Assay for Interleukin-8 (IL8) Biomarker Activity (AID 2283078); conditions: primary human HUVEC with PBMC; actives raise or lower the signal
# Procedure, shortened: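 HUVEC + PBMC co-culture, LPS-activated; test chemicals dosed, IL-8 read by ELISA at 24 h. Bidirectional curve fit vs DMSO baseline (gain or loss of signal).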
# [16] = BSK_LPS_SRB: Viability Assessment in the BioMAP Diversity Plus: LPS Assay (AID 2283079); conditions: primary human HUVEC with PBMC;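 note: total protein by sulforhodamine B absorbance as a cytotoxicity measure; measured one day after compound addition; fitted in both directions against DMSO so loss or gain of signal counts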
# Procedure, shortened: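 HUVEC + PBMC co-culture, LPS-stimulated; compound 24 h. 10% TCA fix, 0.1% SRB stain, A560. Bidirectional fit vs DMSO.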
# [17] = read-out: Interleukin-1 alpha (IL1a), IL1A (gene 3552); experiment: BSK_LPS_IL1a: BioMAP Diversity Plus: LPS Assay for Interleukin-1 alpha (IL1a) Biomarker Activity (AID 2283080); conditions: primary human HUVEC with PBMC; actives raise or lower the signal
# Procedure, shortened: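 HUVEC/PBMC co-culture, LPS system; 24 h after dosing; IL-1a by ELISA; gain or loss of signal fitted bidirectionally vs DMSO baseline.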
# [18] = read-out: Monocyte Chemoattractant Protein-1 (MCP1), CCL2 (gene 6347); experiment: BSK_LPS_MCP1: BioMAP Diversity Plus: LPS Assay for Monocyte Chemoattractant Protein-1 (MCP1) Biomarker Activity (AID 2283081); conditions: primary human HUVEC with PBMC; actives raise or lower the signal;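 for AC50: secreted MCP-1 protein quantified by ELISA in culture supernatant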
# Procedure, shortened: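 ELISA read-out of MCP-1 after 24 h chemical dosing of a human umbilical vein endothelial cell/peripheral blood mononuclear cell co-culture stimulated with LPS. Gain or loss of signal fitted relative to DMSO controls.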
# [19] = BSK_LPS_PGE2: BioMAP Diversity Plus: LPS Assay for Prostaglandin E2 (PGE2) Biomarker Activity (AID 2283082); conditions: primary human HUVEC with PBMC; actives raise or lower the signal;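 for AC50: secreted prostaglandin E2 measured by ELISA in LPS-stimulated co-culture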
# Procedure, shortened: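 Endpoint derived from bidirectional curve fitting versus DMSO of ELISA-measured PGE2 in LPS-stimulated human primary vascular co-culture (HUVEC with PBMC) harvested at 24 h.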
# [20] = read-out: Macrophage colony-stimulating factor (MCSF), CSF1 (gene 1435); experiment: BSK_LPS_MCSF: BioMAP Diversity Plus: LPS Assay for Macrophage colony-stimulating factor (MCSF) Biomarker Activity (AID 2283083); conditions: primary human HUVEC with PBMC; actives raise or lower the signal
# Procedure, shortened: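 HUVEC + PBMC co-culture (human primary), 24 h post-dose; M-CSF by ELISA; gain/loss of signal fitted bidirectionally vs DMSO baseline.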
# Chain of E-selectin (Homo sapiens) (P16581 whole entry, looked up): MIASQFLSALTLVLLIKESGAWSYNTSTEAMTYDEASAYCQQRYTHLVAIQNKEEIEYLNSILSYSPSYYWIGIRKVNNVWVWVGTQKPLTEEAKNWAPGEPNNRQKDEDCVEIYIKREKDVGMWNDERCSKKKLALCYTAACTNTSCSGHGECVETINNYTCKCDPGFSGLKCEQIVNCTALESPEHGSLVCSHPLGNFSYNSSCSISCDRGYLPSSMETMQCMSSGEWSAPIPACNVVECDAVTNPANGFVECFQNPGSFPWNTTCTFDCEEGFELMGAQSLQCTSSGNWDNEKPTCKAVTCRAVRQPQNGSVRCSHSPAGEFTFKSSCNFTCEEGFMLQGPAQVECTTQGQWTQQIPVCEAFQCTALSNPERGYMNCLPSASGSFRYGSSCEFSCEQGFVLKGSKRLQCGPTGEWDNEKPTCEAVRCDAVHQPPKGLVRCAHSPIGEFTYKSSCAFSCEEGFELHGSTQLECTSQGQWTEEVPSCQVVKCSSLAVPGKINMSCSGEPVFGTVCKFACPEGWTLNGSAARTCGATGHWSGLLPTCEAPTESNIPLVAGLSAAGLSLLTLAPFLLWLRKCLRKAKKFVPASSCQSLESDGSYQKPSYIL
smiles,measurement,setting,value
C[C@]12CC[C@@H]3c4ccc(O)cc4CC[C@H]3[C@@H]1CCC2=O,outcome,[1],inactive
same,outcome,[2],inactive
same,outcome,[3],inactive
same,outcome,[4],inactive
same,outcome,[5],inactive
same,outcome,[6],inactive
same,outcome,[7],inactive
same,outcome,[8],inactive
same,outcome,[9],inactive
same,outcome,[10],inactive
same,outcome,[11],inactive
same,outcome,[12],inactive
same,outcome,[13],inactive
same,AC50,[14],0.122 µM (active)
same,outcome,[15],inactive
same,outcome,[16],inactive
same,outcome,[17],inactive
same,outcome,[18],inactive
same,outcome,[19],inactive
same,outcome,[20],inactive
CCCCCCCCOc1ccc(C(=O)c2ccccc2)c(O)c1,outcome,[1],inactive
same,outcome,[2],inactive
same,outcome,[3],inactive
same,outcome,[4],inactive
same,outcome,[5],inactive
same,outcome,[6],inactive
same,outcome,[7],inactive
same,outcome,[8],inactive
same,outcome,[9],inactive
same,outcome,[10],inactive
same,outcome,[11],inactive
same,outcome,[12],inactive
same,AC50,[13],25.3 µM (active)
same,outcome,[14],inactive
same,outcome,[15],inactive
same,outcome,[16],inactive
same,outcome,[17],inactive
same,outcome,[18],inactive
same,outcome,[19],inactive
same,outcome,[20],inactive
CC[C@@H]1C[C@H](N(Cc2cc(C(F)(F)F)cc(C(F)(F)F)c2)C(C)=O)c2cc(C(F)(F)F)ccc2N1C(=O)OC(C)C,outcome,[1],inactive
same,outcome,[2],inactive
same,outcome,[3],inactive
same,outcome,[4],inactive
same,outcome,[5],inactive
same,outcome,[6],inactive
same,outcome,[7],inactive
same,outcome,[8],inactive
same,outcome,[9],inactive
same,outcome,[10],inactive
same,outcome,[11],inactive
same,outcome,[12],inactive
same,outcome,[13],inactive
same,outcome,[14],inactive
same,outcome,[15],inactive
same,outcome,[16],inactive
same,outcome,[17],inactive
same,outcome,[18],inactive
same,outcome,[19],inactive
same,outcome,[20],inactive
O=c1[nH]sc2ccccc12,AC50,[1],6.98 µM (active)
same,AC50,[2],1.82 µM (active)
same,AC50,[3],3.23 µM (active)
same,AC50,[4],20 µM (active)
same,AC50,[5],31.7 µM (active)
same,AC50,[6],35.7 µM (active)
same,AC50,[7],13.7 µM (active)
same,AC50,[8],32.2 µM (active)
same,AC50,[9],30.7 µM (active)
same,AC50,[10],30.4 µM (active)
same,AC50,[11],31.2 µM (active)
same,AC50,[12],33 µM (active)
same,AC50,[13],7.06 µM (active)
same,AC50,[14],25.9 µM (active)
same,AC50,[15],22.1 µM (active)
same,AC50,[16],25.7 µM (active)
same,AC50,[17],8.77 µM (active)
same,AC50,[18],17.6 µM (active)
same,AC50,[19],3.94 µM (active)
same,AC50,[20],12 µM (active)
CC(=O)N1CCN(c2ccc(OC[C@H]3CO[C@](Cn4ccnc4)(c4ccc(Cl)cc4Cl)O3)cc2)CC1,AC50,[1],32.6 µM (active)
same,AC50,[2],35.5 µM (active)
same,AC50,[3],34.2 µM (active)
same,AC50,[4],30.9 µM (active)
same,AC50,[5],34.5 µM (active)
same,AC50,[6],26.6 µM (active)
same,AC50,[7],33.6 µM (active)
same,AC50,[8],31.5 µM (active)
same,AC50,[9],29.2 µM (active)
same,outcome,[10],inactive
same,AC50,[11],29.8 µM (active)
same,AC50,[12],30.8 µM (active)
same,AC50,[13],11.8 µM (active)
same,AC50,[14],32.2 µM (active)
same,AC50,[15],29.9 µM (active)
same,AC50,[16],20 µM (active)
same,AC50,[17],35.6 µM (active)
same,AC50,[18],31 µM (active)
same,outcome,[19],inactive
c1ccc2n[nH]nc2c1,outcome,[1],inactive
same,outcome,[2],inactive
same,outcome,[3],inactive
same,outcome,[4],inactive
same,outcome,[5],inactive
same,outcome,[6],inactive
same,outcome,[7],inactive
same,outcome,[8],inactive
same,outcome,[9],inactive
same,outcome,[10],inactive
same,outcome,[11],inactive
same,outcome,[12],inactive
same,outcome,[13],inactive
same,outcome,[14],inactive
same,outcome,[15],inactive
same,outcome,[16],inactive
same,outcome,[17],inactive
same,outcome,[18],inactive
same,outcome,[19],inactive
same,outcome,[20],inactive
